The text below walks through data of PubChem BioAssay.

Assay [1] in a line: antimalarial activity against Dd2 strain (AID 2302;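 active = growth inhibition above 50% at the single 2 µM test dose, taken to imply half-maximal potency below 2 µM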;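 note: 0% = DMSO untreated growth and 100% = chloroquine plus artemisinin killed control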). Particulars: P. falciparum Dd2 in RBCs, LDH growth readout, 72 h; at 2 µM; active compounds read high.
A short description of assay [2]: HepG2 cytotoxicity, primary screen, cytotoxicity control for P. falciparum antimalarial project, cell-based, ATP luminescence (AID 2303;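 active = inhibition above 50%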;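 note: 0% = DMSO wells and 100% = digitonin-killed cells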). Particulars: HepG2 viability, 24-48 h, at 10 µM, active compounds read high.
The target of assay [3] is L-lactate dehydrogenase (Plasmodium falciparum (isolate CDC / Honduras)) (UniProt Q27743). As to the kind of experiment: PfLDH activity inhibition – cell lysate, 3D7 strain, counter-screen for P. falciparum growth inhibition project (AID 2304).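 Note: 0% = vehicle and 100% = reference inhibitor.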 Particulars: P. falciparum 3D7 crude extract, LDH APAD/NBT absorbance; at 2 µM; active compounds read high.
Assay [4] in a line: inhibition of 3D7 malaria parasite growth – strain 3D7 (AID 2306).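 Note: 0% = DMSO wells and 100% = chloroquine plus artemisinin control wells.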 Particulars: P. falciparum 3D7 erythrocytic growth, LDH absorbance, 72 h; at 2 µM; active compounds read high.
In assay [5] the target is Calcium-dependent protein kinase 1 (Plasmodium falciparum (isolate 3D7)) (UniProt P62344). As to the kind of experiment: PfCDPK1 kinase inhibitors, biochemical, TCAMS library (AID 1159585; cut-off not given, nearly all actives have IC50 up to about 0.98 µM;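 note: inhibitors leave more ATP so luminescence rises with inhibition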). Particulars: recombinant PfCDPK1, Kinase-Glo ATP depletion luminescence. Background: Kinase-Glo reads ATP consumption through a luciferase reaction.
Assay [6] concerns the target Plasmodium falciparum protein kinase 6 (PK6, PF3D7_1337100) (UniProt Q8IDW1). As to the kind of experiment: PfPK6 kinase inhibitors, biochemical, TCAMS library (AID 1159586). Particulars: recombinant PfPK6, Kinase-Glo ATP depletion luminescence.
The target in assay [7] is Protein kinase 7 (PK7), Plasmodium falciparum 3D7 (PF3D7_0213400) (UniProt Q7YTF7). In words: inhibition of Plasmodium PK7 catalytic activity – biochemical, TCAMS antimalarial set, Kinase-Glo luminescence (AID 1159587). Particulars: recombinant PfPK7, Kinase-Glo ATP depletion luminescence.
For assay [8], the target named is Calcium-dependent protein kinase 4 (Plasmodium falciparum (isolate 3D7)) (UniProt Q8IBS5). As to the kind of experiment: PfCDPK4 kinase inhibitors, biochemical, TCAMS library (AID 1159588; cut-off not given, nearly all actives have IC50 up to about 0.91 µM). Particulars: recombinant PfCDPK4, Kinase-Glo ATP depletion luminescence.

A number with no mark means an inactive call. For some assays here: Measured potencies and affinities stand elsewhere. Activity calls are given as the source filed them. Unless noted, the rule behind the calls is not given here.

Protein kinase 7 (PK7), Plasmodium falciparum 3D7 (PF3D7_0213400), sequence (Q7YTF7 1-343): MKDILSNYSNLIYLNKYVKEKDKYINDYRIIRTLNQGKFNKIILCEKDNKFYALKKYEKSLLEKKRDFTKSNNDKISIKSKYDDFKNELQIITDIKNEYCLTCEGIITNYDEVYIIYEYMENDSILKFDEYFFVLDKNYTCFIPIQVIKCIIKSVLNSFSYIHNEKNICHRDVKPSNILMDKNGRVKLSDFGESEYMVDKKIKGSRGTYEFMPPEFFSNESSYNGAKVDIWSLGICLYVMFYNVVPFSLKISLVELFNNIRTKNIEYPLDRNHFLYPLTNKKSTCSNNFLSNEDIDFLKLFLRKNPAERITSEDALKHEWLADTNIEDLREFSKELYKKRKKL
L-lactate dehydrogenase (Plasmodium falciparum (isolate CDC / Honduras)), sequence (Q27743 whole entry, looked up): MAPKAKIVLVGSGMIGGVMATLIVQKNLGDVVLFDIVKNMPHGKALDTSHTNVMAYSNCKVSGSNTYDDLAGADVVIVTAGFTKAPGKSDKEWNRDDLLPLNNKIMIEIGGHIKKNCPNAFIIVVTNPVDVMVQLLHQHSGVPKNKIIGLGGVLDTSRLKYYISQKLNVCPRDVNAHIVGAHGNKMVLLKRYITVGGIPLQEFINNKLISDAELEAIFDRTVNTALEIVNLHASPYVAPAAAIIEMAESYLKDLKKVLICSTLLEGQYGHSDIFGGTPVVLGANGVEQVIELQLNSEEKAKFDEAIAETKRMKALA
Calcium-dependent protein kinase 4 (Plasmodium falciparum (isolate 3D7)), sequence (Q8IBS5 whole entry, looked up): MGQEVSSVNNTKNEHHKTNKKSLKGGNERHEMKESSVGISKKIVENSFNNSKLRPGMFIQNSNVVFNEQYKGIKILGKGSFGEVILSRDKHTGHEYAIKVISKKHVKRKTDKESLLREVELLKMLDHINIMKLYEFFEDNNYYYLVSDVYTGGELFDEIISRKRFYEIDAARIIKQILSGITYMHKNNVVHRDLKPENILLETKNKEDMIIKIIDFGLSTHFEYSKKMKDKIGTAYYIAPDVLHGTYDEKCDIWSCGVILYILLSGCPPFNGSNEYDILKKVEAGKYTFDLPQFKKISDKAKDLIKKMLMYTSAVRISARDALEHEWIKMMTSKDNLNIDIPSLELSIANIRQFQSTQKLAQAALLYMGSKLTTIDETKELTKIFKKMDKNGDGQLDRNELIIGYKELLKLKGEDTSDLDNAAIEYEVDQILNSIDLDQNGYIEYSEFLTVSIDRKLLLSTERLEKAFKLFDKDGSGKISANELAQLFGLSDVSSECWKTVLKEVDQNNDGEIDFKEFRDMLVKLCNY
Calcium-dependent protein kinase 1 (Plasmodium falciparum (isolate 3D7)), sequence (P62344 whole entry, looked up): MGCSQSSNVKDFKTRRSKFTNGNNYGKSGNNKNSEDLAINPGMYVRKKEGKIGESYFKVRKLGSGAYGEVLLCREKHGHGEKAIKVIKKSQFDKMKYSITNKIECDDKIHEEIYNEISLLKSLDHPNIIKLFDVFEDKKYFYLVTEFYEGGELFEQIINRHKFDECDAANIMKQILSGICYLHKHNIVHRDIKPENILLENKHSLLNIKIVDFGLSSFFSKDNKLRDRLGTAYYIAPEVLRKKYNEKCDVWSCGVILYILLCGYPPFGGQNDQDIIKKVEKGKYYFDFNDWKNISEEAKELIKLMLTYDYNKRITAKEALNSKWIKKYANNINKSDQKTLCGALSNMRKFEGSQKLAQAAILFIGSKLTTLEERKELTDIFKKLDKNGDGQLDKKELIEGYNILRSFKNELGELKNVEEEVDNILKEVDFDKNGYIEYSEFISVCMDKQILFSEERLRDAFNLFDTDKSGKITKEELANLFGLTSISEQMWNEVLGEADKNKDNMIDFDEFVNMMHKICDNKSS
Plasmodium falciparum protein kinase 6 (PK6, PF3D7_1337100), sequence (Q8IDW1 1-305): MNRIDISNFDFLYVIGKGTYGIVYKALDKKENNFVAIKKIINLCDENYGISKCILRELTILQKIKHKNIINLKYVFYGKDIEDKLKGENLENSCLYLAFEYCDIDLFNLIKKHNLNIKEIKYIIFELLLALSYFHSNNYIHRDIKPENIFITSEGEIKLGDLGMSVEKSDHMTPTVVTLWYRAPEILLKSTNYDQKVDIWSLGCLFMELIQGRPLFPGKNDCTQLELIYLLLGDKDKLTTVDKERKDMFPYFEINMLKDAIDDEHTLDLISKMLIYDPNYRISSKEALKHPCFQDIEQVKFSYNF

What is called inhibition is the drop in the measured response relative to a control, in per cent. With `CCOc1cc(C(=O)NC2CCN(Cc3ccccc3)C2)ccc1-c1nc2ccc(Cl)cc2[nH]1` (configuration not stated), the growth inhibition in assay [1] was 60% (active); in assay [4], 98% (active). The results for the inhibition in assay [2] and in assay [3] were 7% and 6%, respectively. Besides, the outcome in assay [5], in assay [6], in assay [7] and in assay [8] was inactive.
Turning to `Cc1cccc2[nH]c(-c3ccc(-c4ccc(CN5CCCCC5)cc4)s3)nc12`, the growth inhibition was 87% (active) in assay [1] and 99% (active) in assay [4]. Moreover, the results for the inhibition in assay [2] and in assay [3] were 16% and -2%, respectively. Further, the outcome in assay [5], in assay [6], in assay [7] and in assay [8] was inactive.
Turning to `CC(C)CCC[C@@H]([C@@H](CC1CCCCC1)C(=O)N[C@@H](CCCCNC(=O)OCc1ccccc1)C(=O)Nc1nccs1)N(O)C=O`, the growth inhibition in assay [1] is 90% (active); in assay [4], 98% (active). Moreover, the inhibition was -4% in assay [2] and 3% in assay [3]. Further, the outcome in assay [5], in assay [6], in assay [7] and in assay [8] was inactive.
In the case of `CCCCCc1cnc2nc(N)nc(N)c2c1`, the growth inhibition in assay [1] was 6%; in assay [4], 82% (active). Also, the inhibition in assay [2] was 72% (active); in assay [3], -1%. In addition, the result in assay [5], in assay [6], in assay [7] and in assay [8] was inactive.
Turning to `CS(=O)(=O)c1ccc(CCNCc2ccc(-c3ccc(CN(C(=O)C4CCCC4)C4CCN(Cc5ccccc5)CC4)cc3)nc2)cc1`, the figures for the growth inhibition in assay [1] and in assay [4] were 20% and 91% (active), respectively. Further, the inhibition in assay [2] was 24%; in assay [3], -6%. The outcome in assay [5], in assay [6], in assay [7] and in assay [8] was inactive.
Regarding `Cc1ccc(N2CCc3c(-c4cc5cccnc5nc4C)cc(C)nc32)c(Cl)c1`, the figures for the growth inhibition in assay [1] and in assay [4] were 90% (active) and 96% (active), respectively. In addition, the inhibition in assay [2] was -14%; in assay [3], 3%. Also, the outcome in assay [5], in assay [6], in assay [7] and in assay [8] was inactive.
On to `COc1ccc(C(=O)Nc2ccc(-c3nc4ccc(C)cc4[nH]3)cc2)cc1OC`, for which the growth inhibition in assay [1] is 38%; in assay [4], 100% (active). Besides, the inhibition in assay [2] is 70% (active); in assay [3], 0%. The result in assay [5], in assay [6], in assay [7] and in assay [8] was inactive.
For the compound `CCCCN(CCCC)CC(O)c1cc(-c2ccc(Cl)cc2)nc2c(Cl)cc(Cl)cc12` (configuration not stated), the growth inhibition in assay [1] and in assay [4] was 97% (active) throughout. Besides, the inhibition in assay [2] is -12%; in assay [3], 1%. The outcome in assay [5], in assay [6], in assay [7] and in assay [8] was inactive.
Turning to `CN1CCCN(Cc2cccc(-c3ccc(NS(=O)(=O)c4cccc5cccnc45)cc3)c2)CC1`, the growth inhibition in assay [1] was 87% (active); in assay [4], 100% (active). In addition, the inhibition in assay [2] is 44%; in assay [3], 2%. The result in assay [5], in assay [6], in assay [7] and in assay [8] was inactive.
For `Cc1ccccc1Nc1nc(Nc2ccccc2)c2ccccc2n1`, the values for the growth inhibition in assay [1] and in assay [4] were 21% and 103% (active), respectively. For the same compound, the inhibition was 19% in assay [2] and -8% in assay [3]. For the same compound, the result in assay [5], in assay [6], in assay [7] and in assay [8] was inactive.
With `O=C(NCCN1CCN(S(=O)(=O)c2ccc(OC3CCNCC3)c(Br)c2)CC1)c1ccc(Cl)c(Cl)c1`, the growth inhibition in assay [1] is -3%; in assay [4], 89% (active). Besides, the inhibition in assay [2] is 1%; in assay [3] it was -3%. For the same compound, the result in assay [5], in assay [6], in assay [7] and in assay [8] was inactive.
For the compound `Cc1cccc2[nH]c(-c3ccc(-c4cccc(NC(=O)c5cccc(C(N)=O)c5)c4)cc3)nc12`, the growth inhibition in assay [1] is 87% (active); in assay [4], 84% (active). Further, the inhibition in assay [2] is 14%; in assay [3] it was -1%. Moreover, the outcome in assay [5], in assay [6], in assay [7] and in assay [8] was inactive.
`O=C(O)c1ccc(OCOCOc2ccc(C(=O)O)c(O)c2)cc1O`: the growth inhibition in assay [1] was 0%; in assay [4], 99% (active). Moreover, the inhibition in assay [2] is -2%; in assay [3] it was 6%. The result in assay [5], in assay [6], in assay [7] and in assay [8] was inactive.
On to `Cc1[nH]c(C)c(-c2ccc(OCc3cc(F)cc(F)c3)nc2)c(=O)c1Br`, for which the growth inhibition in assay [1] is 97% (active); in assay [4], 98% (active). For the same compound, the inhibition in assay [2] was 37%; in assay [3] it was -7%. Further, the result in assay [5], in assay [6], in assay [7] and in assay [8] was inactive.
For `Cc1cccc2[nH]c(-c3cccc(-c4ccc(NC(=O)CCc5cnc[nH]5)cc4)c3)nc12`, the growth inhibition in assay [1] is 92% (active); in assay [4], 102% (active). In addition, the inhibition in assay [2] was 3%; in assay [3] it was 6%. Further, the outcome in assay [5], in assay [6], in assay [7] and in assay [8] was inactive.
Take `COc1ccc2c(NN=Cc3cccc([N+](=O)[O-])c3)ccnc2c1`: the growth inhibition in assay [1] was 99% (active); in assay [4], 101% (active). Further, the inhibition in assay [2] was -10%; in assay [3] it was 5%. For the same compound, the outcome in assay [5], in assay [6], in assay [7] and in assay [8] was inactive.
For the compound `COc1c(I)cc(Cc2cnc(N)nc2N)cc1I`, the growth inhibition is 0% in assay [1] and 91% (active) in assay [4]. The inhibition was 5% in assay [2] and -8% in assay [3]. Besides, the result in assay [5], in assay [6], in assay [7] and in assay [8] was inactive.
Consider `Cc1cc2ccc(/C=C/C(=O)NC3CCC(CCN4CCc5ccc(C#N)cc5CC4)CC3)cc2[nH]1` (configuration not stated), for which the values for the growth inhibition in assay [1] and in assay [4] were 56% (active) and 84% (active), respectively. The inhibition in assay [2] is 19%; in assay [3] it was -1%. For the same compound, the result in assay [5], in assay [6], in assay [7] and in assay [8] was inactive.
Consider `O=c1c2c([nH]c3cc(Cl)ccc13)CCCC2`, for which the growth inhibition in assay [1] was 73% (active); in assay [4] it was 96% (active). The results for the inhibition in assay [2] and in assay [3] were 33% and 2%, respectively. Further, the result in assay [5], in assay [6], in assay [7] and in assay [8] was inactive.
